Assay outcomes as filed in PubChem.
Pf growth 48h – Primary qHTS for delayed death inhibitors of the malarial parasite plastid, 48 hour incubation; P. falciparum luciferase growth in erythrocytes, 48 h; Potency, µM (titrated, usually from 28.7 µM), without a hit: at the top dose activity change, negative = inhibition, usual class: inhibitors; actives 5.9% (n = 310,000); also: potency is read from the fitted curve at half-maximal effect
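Parasite viability was followed by luminescence of a genomically integrated firefly luciferase. Cultures held 0.1% parasitemia at 2% hematocrit (final), incubated under 5% CO2 at 37 C.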
Sm TGR block – qHTS Assay for the Inhibitors of Schistosoma Mansoni Peroxiredoxins; AID 485364, 2010; purified TGR, DTNB reduction, TNB absorbance 405 nm; Schistosoma mansoni thioredoxin glutathione reductase (TGR), Q962Y6; Potency, µM (doses to about 114 µM), inactives show at the highest dose activity change, negative = inhibition, most hits filed as inhibitors; actives 3% (n = 360,000); also: potency is read from the fitted curve at half-maximal effect; nearly all actives have a fitted effect of over 60% in size
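Kinetic colorimetric format: TGR-catalysed, NADPH-driven DTNB reduction monitored via TNB absorbance. Enzyme dispensed at 20 nM; compound exposure 15 min at room temperature before reaction start.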
Pf growth 96h – Primary qHTS for delayed death inhibitors of the malarial parasite plastid, 96 hour incubation | Potency, µM (top dose mostly 28.7 µM), without a hit: at the highest dose activity change, negative = inhibition, actives largely listed as inhibitors | P. falciparum luciferase reporter growth, 96 h | actives 6.9% (n = 320,000) | AID 504834, 2011; also: potency is read from the fitted curve at half-maximal effect
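Infected RBCs, 2% Hct / 0.05% parasitemia final; luciferase-reporter P. falciparum; cpd 96 h, 37 C, 5% CO2; luciferase detection reagent; luminescence.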
FBPA Giardia inh – qHTS Assay for Inhibitors of Fructose-1,6-bisphosphate Aldolase from Giardia Lamblia. AID 2451, 2010. Potency, µM (series often up to 59.6 µM), for inactives: at the highest dose activity, negative = inhibition, usual class: inhibitors. A8B2U2. purified Giardia FBPA. actives 0.71% (n = 290,000); also: potency is read from the fitted curve at half-maximal effect; nearly all actives have a fitted effect of over 55% in size
Target sequence (A8B2U2 whole entry, looked up): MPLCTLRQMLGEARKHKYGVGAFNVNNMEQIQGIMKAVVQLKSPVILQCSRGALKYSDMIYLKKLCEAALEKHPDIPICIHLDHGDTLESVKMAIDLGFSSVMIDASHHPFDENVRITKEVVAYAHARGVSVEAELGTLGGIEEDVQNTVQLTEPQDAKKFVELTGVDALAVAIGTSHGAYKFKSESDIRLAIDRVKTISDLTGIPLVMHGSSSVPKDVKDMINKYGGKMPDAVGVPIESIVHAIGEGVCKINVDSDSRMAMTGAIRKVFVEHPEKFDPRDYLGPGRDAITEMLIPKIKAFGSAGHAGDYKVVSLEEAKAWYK
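Giardia FBPA (40 nM reagent) was preincubated 10 min at RT with compound (up to 57.5 uM final), then substrate plus GAPDH/TPI/NAD/arsenate coupling system with diaphorase/resazurin was added; resorufin fluorescence (525/598 nm) was read after 20 min.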
HCMV inh – qHTS Assay for inhibitors of the human cytomegalovirus (HCMV). HFF cells, HCMV-luciferase reporter, 72 h; hits give low values. activity change, negative = inhibition, % at 57.5 µM. actives 4.5% (n = 410,000). AID 1259415, 2018; in the data active = activity change below about -60%; inconclusive = no clear call, values can overlap the other calls; inactive = above about -39%
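Compounds were evaluated in HFFs infected with an HCMV luciferase reporter virus (MOI 1 PFU/cell). Luciferase in lysates collected 72 h post infection served as the replication measure.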
* hit, by the source's call; ? = inconclusive; · = no result given; ! = not active in a repeat; [ ] = another dose, or the depositor's remark. This is a sample that favours compounds with a hit; in the whole collection about 14% have one here. Unless noted, calls follow the shape of the dose curve; as a rule, active = well fitted curve in the direction sought with a large enough effect; inconclusive = small, poorly fitted or top-dose-only effect, or another doubt; inactive = no such curve, though single readings can be large; an effect the other way counts as inactive or inconclusive. % is scaled to controls: 0 for no effect and ±100 for the full control effect.

SMILES	Pf growth 48h	Sm TGR block	Pf growth 96h	FBPA Giardia inh	HCMV inh
O=C1c2oc3ccccc3c(=O)c2C(c2cccnc2)N1CCCN1CCOCC1 (centres undefined)	13%	45µM*	17%	0%	2
O=C(c1ccccc1F)N1CCN(S(=O)(=O)c2ccc(S(=O)(=O)N3CCCCCC3)cc2)CC1	12µM*	-4%	-4%	4%	-2
COc1ccc(S(=O)(=O)N2CCCCCC2)cc1NC(=O)Cc1ccccc1	?	-4%	-3%	0%	17
COc1ccccc1CNc1ncnc2cc(Cl)ccc12	11%	·	2%	4%	38
Nc1ccn(C2OC(CCl)C(O)C2O)c(=O)n1 (centres undefined)	·	·	·	·	-61*
COc1cccc(C2=Nn3c(nnc3-c3ccc(OC)cc3OC)SC2)c1	·	·	·	-7%	·
Cc1ccc(C2(C)NC(=O)N(CC(=O)NCCN3C(=O)S/C(=C\c4cccnc4)C3=O)C2=O)cc1 (centres undefined)	·	·	·	·	59
CC(=O)Nc1ccc(N2C(=O)CC(N3CCSCC3)C2=O)cc1 (centres undefined)	27%	·	-2%	3%	-25
CC(C)C[C@@H](CN1CCCC1CN1C(=S)NC[C@@H]1Cc1ccc(O)cc1)N1C[C@H](Cc2ccc(O)cc2)N(CCc2ccccc2)C1=S (some centres undefined)	·	·	·	·	-95*
COc1cc(-c2nnc(COC(=O)C3c4ccccc4Oc4ccccc43)o2)cc(OC)c1OC	-12%	-6%	·	0%	31
C#CCOCCOCCOCCNc1nc(N2CCN(C(=O)CCCCCCCCCCNC(=O)[C@H](CO)n3cc(CCCSC)nn3)CC2)nc(N2CCN(C(=O)CCCCCCCCCCNC(=O)[C@H](CO)n3cc(CCCSC)nn3)CC2)n1	0.29µM*	-27%	0.1µM*	·	-71*
O=C(N/N=C/c1ccc(N2CCOCC2)o1)c1cccc(F)c1	20%	10µM*	31%	-28%	53
CCc1ccccc1N(C(=O)CCC(=O)Nc1cc(C)on1)C(C(=O)NC1CCCC1)c1ccco1 (centres undefined)	9.3µM*	0%	27%	-9%	-5
C=C[C@]1(C)C=C2C(=O)[C@@]3(O)OC(=O)[C@@]4(CCCC(C)(C)[C@H]34)[C@@]2(O)CC1	·	·	·	·	-101*
CC1=C(C(=O)N(C(C)C)C(C)C)CC(CC(=O)NCc2ccco2)C(=O)N1Cc1ccc(F)cc1 (centres undefined)	·	·	·	·	14
CC(C)(C)n1nnnc1C(c1cccs1)N(Cc1cccnc1)Cc1ccco1 (centres undefined)	10µM*	-23%	7.4µM*	10%	-11
CC(=O)N(CC(=O)Nc1sc(C)c(C)c1C(N)=O)Cc1ccccc1	7%	0%	47%	3%	-3
O=C(c1ccccc1-c1ncc[nH]1)N1CCc2c([nH]c3ccccc23)C1c1ccccn1 (centres undefined)	12µM*	7%	16%	2%	-24
CC(C)c1ccc(C2(O)C(=O)Nc3cc(Br)ccc32)c(O)c1 (centres undefined)	13µM*	2%	13µM*	-5%	26
Cc1ccc(N(CC(=O)NCc2ccc(F)cc2)S(=O)(=O)c2c(C)nn(C)c2C)cc1	?	2%	-12%	5%	46
O=C(c1ccccc1)c1ccc(OCC(O)CN2CCN(S(=O)(=O)N3CCCCC3)CC2)cc1 (centres undefined)	·	8%	5.2µM*	-3%	-67*
O=C(CSc1nc2ccccc2[nH]1)NCc1ccco1	38%	0%	-21%	-3%	63
COCCNC(=O)C1(C)CCCN(C(=O)c2ccc(C)c(F)c2)C1 (centres undefined)	·	·	·	·	-32
Cc1c(C(=O)NCCO)[n+](=O)c2ccccc2n1[O-]	-8%	·	-30%	·	·
CN(C(=O)CSc1nc2ccccc2n1CC(=O)N(C)c1ccc(F)cc1)c1ccccc1	·	0%	·	·	-2
SMILES	Pf growth 48h	Sm TGR block	Pf growth 96h	FBPA Giardia inh	HCMV inh
Cc1ccc(NS(=O)(=O)c2csc(C(N)=O)c2)c(C)c1	7.4µM*	21%	4.1µM*	10%	-18
O=C(C1CCCN(C2CC(=O)N(c3ccc(Cl)cc3)C2=O)C1)N1CCCC1 (centres undefined)	3%	40µM*	?	·	-17
Cc1cccc(NC(=O)N(C)Cc2cccs2)c1	·	3%	65%	-1%	77
O=C(/C=C/c1ccco1)Nc1nc(-c2ccccc2)cs1	127%	-27%	27%	-10%	-10
C[C@]12CCC(=O)C[C@@H]1CC[C@@H]1[C@@H]2CC[C@]2(C)[C@@H](C(=O)COC(=O)CCC(=O)O)CC[C@@H]12	-13%	0%	-19%	-1%	-61*!
Cc1ccc(Sc2ccc(C(=O)N3CCOCC3)cc2[N+](=O)[O-])cc1	·	-5%	-9%	13%	-75*
Cc1cc(C)c2[nH]c(=O)c(C(c3nnnn3C(C)(C)C)N3CCN(C(=O)c4ccco4)CC3)cc2c1 (centres undefined)	?	79µM*	·	0%	·
Oc1ccc(Cl)cc1CNCc1ccc(F)c(F)c1	3.3µM*	-16%	5.2µM*	·	-4
COc1ncc2nc(-c3ccccc3)c(=O)n(C)c2n1	·	·	·	7%	·
CCN1C[C@@H]2[C@@H]3C(=O)N(Cc4ccccc4)C(=O)[C@@H]3[C@](C)(C1=O)N2C(=O)c1ccc(Cl)c(Cl)c1	·	·	·	·	-9
COc1ccc(N(C(=O)CNC(=O)c2cccs2)C(C(=O)NC2CCCC2)c2ccncc2)cc1 (centres undefined)	-5%	-15%	13µM*	8%	5
CCc1ccc(-n2nc3cc(C)c(NC(=O)c4cc(Cl)ccc4OC)cc3n2)cc1	·	7%	·	·	11
CCc1nc(SCC(=O)c2ccc3c(c2)OCCO3)c2ccccc2n1	?	-2%	10µM*	-3%	?
O=C(CN1CCc2ccccc2C1)Nc1cc(S(=O)(=O)N2CCOCC2)ccc1N1CCOCC1	?	-11%	13µM*	-5%	-9
Cc1ccc(CNC(=O)Cn2cc(C(F)(F)F)ccc2=O)cc1	11%	1%	?	2%	30
O=c1[nH]c2ccccc2n1C1CCN(C(c2nnnn2C2CCCCC2)C2CC2)CC1 (centres undefined)	·	·	·	·	-38
CCCn1c2ccc(C)cc2c2nnc(SCCN3CCCCC3)nc21	?	-24%	9.3µM*	3%	28
